Compound activity (PubChem)
zVAD death inh: L929 zVAD cell death inhibition | viability rescue, % at 10 µM | actives 0.38% (n = 220,000) | L929 zVAD necroptosis rescue, ATP luminescence, 24 h; with zVAD 60 µM;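 active = activation, scaled between plate controls, above about 75%, limit read from the data; inactive = activation under that limit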
ROMK mod: modulators of human ROMK potassium channel | Tet-inducible ROMK, thallium flux fluorescence; actives lie on both sides | P48048 | AID 1918 | actives 2% (n = 130,000) | B-score at 10 µM;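 active = signal ratio slope over the read window, or its plate-corrected B-score, at least 3 SD from the plate mean, either direction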;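 note: B-score of the F/F0 ratio slope over 7 to 12 s after thallium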
Target sequence (P48048 whole entry, looked up): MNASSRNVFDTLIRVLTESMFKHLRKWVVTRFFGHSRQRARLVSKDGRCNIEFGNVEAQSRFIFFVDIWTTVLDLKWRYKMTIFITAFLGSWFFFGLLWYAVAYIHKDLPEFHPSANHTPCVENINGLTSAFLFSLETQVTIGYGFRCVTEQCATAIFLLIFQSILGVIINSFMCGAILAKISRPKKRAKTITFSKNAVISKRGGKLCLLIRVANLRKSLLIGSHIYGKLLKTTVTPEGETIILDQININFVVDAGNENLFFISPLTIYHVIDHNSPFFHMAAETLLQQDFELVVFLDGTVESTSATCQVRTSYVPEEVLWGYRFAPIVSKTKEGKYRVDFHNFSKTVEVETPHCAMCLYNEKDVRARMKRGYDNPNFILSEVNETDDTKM
TNF death inh: blocks TNF-alpha induced death of Jurkat FADD-/- cells | actives 0.068% (n = 220,000) | Jurkat FADD-/- TNF necroptosis rescue, ATP luminescence, 24 h; 0 = TNF only, 100 = no-TNF cells | AID 463075 | activation (protection from cell death), % at 10 µM;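 active = activation, meaning protection from cell death, of at least 50% relative to plate controls; inactive = activation below 50%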;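 note: necroptosis triggered by 40 ng/mL TNF-alpha added together with compound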
14-3-3 Bad inh: disrupts binding of bovine 14-3-3 zeta to phospho-Bad peptide. P63103. AID 781. actives 0.71% (n = 220,000). TR-FRET 14-3-3zeta/Dy647-pBad peptide displacement, 1 h. inhibition, % at 21.7 µM;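 active = inhibition above about 70%, limit read from the data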
Target sequence (P63103 whole entry, looked up): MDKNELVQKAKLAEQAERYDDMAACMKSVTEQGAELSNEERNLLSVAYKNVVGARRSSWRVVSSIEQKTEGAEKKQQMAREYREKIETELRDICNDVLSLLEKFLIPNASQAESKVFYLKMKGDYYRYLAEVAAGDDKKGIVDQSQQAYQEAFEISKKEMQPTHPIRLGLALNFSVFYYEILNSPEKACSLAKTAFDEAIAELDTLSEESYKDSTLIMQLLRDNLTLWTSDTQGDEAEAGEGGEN
Calpain2 inh: inhibitors of pig calpain II; inhibition, % at 16 µM; actives 0.37% (n = 220,000); purified calpain II, fluorogenic peptide substrate, 30 min;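 active = inhibition above about 50%, limit read from the data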
HMGR II inh: inhibitors of class II HMG-CoA reductase from Enterococcus faecalis; purified E. faecalis HMGR, NADPH absorbance 340 nm kinetic; actives 0.41% (n = 190,000); AID 1066; inhibition, % at 10 µM;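 active = inhibition above a set limit, the median over all tested compounds plus 3 SD, cut at about 9.5% in these data; inconclusive = no clear call, values can overlap the other calls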;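 note: enzyme runs in reverse so mevalonate oxidation gives rising NADPH absorbance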
ROMK hit retest: confirmation of human ROMK potassium channel modulators | normalized thallium flux (F/F0 slope) at 10 µM | ROMK thallium flux, fluorescence ratio; stronger effect = lower value | shares compounds with ROMK mod | AID 1917 | actives 54% (n = 3,000);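 active = Flux at 10 µM at least 3 SD below or above vehicle control mean in one or both replicates; inconclusive = no clear call, values can overlap the other calls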
Of the large screens only hits and unclear results are named; the others gave an inactive call (follow-up assays come after a bar, where shown). This is a sample that favours compounds with a hit; in the whole collection about 3% have one here.

Cn1c(=O)c2[nH]c(-c3ccccc3Cl)c(O)c2n(C)c1=O	ROMK mod -3.91 | ROMK hit retest 0.0629
C=C(C)C1CC=C(C)/C(=N\NC(=S)Nc2ccc(C)cc2)C1 (centres undefined)	none
NNc1ccc2nnc(C(F)(F)C(F)(F)C(F)(F)F)n2n1	none
COc1ccc(C(=O)COC(=O)c2ccccc2NS(=O)(=O)c2ccc(O)c([N+](=O)[O-])c2)cc1	none (no result: ROMK mod, HMGR II inh) | ROMK hit retest inactive
CNc1ccc(/C=C(\C#N)c2ccccn2)cc1[N+](=O)[O-]	none
CC(C)CC(=O)N(c1ccc(F)cc1)C1C=CS(=O)(=O)C1 (centres undefined)	none (no result: ROMK mod)
Cc1csc(SCC(=O)Nc2ccccc2[N+](=O)[O-])n1	ROMK mod -19 | ROMK hit retest inconclusive
S=C(Nc1ccc(Cl)cc1Cl)Nc1ccccc1Oc1ccccc1	none (no result: ROMK mod)
c1ccc(-c2csc3ncnc(N4CCc5ccccc5C4)c23)cc1	none
C[C@H]1CC[C@H]2C(=O)N3[C@H](c4cccc(N5CCCC5=O)c4)[C@@H](C)CC[C@H]3C(=O)N2[C@@H]1c1cccc(N2CCCC2=O)c1	none
COc1ccc(-n2c(-c3cnccn3)n[nH]c2=S)cc1	none (no result: ROMK mod) | ROMK hit retest inactive
Oc1c(Br)cc(Br)cc1C=Nc1ccc2c(c1)OCO2	ROMK mod 3.4 | ROMK hit retest 0.11
Cc1ccc(C2CC(=O)NC(SCc3ccccc3)=C2C#N)cc1 (centres undefined)	none (no result: ROMK mod) | ROMK hit retest 0.066
CC1CN(C(=O)Nc2ccc3snnc3c2)c2ccccc21 (centres undefined)	none (no result: ROMK mod)
Oc1cc(Br)ccc1C=Nc1ccc(N2CCCCC2)cc1	none (no result: ROMK mod, HMGR II inh) | ROMK hit retest 0.046
COc1ccc(C2NCCc3c2[nH]c2ccccc32)cc1CN1CCc2cc(OC)c(OC)cc2C1C (centres undefined)	ROMK mod -3.82 (no result: HMGR II inh) | ROMK hit retest 0.0547
CCn1c(=O)n(CC)c2cc(S(=O)(=O)N3CCc4ccccc43)ccc21	none (no result: ROMK mod) | ROMK hit retest inconclusive
O=C(CCC(=O)Nc1ccccc1)NNS(=O)(=O)c1ccccc1[N+](=O)[O-]	ROMK mod 0.44 | ROMK hit retest inactive
O=C1C2C(c3cccc(/C=C/c4ccccc4)c3)CC=CC2C(c2ccc(C(F)(F)F)cc2)N1Cc1ccccc1 (centres undefined)	none (no result: ROMK mod, HMGR II inh) | ROMK hit retest inactive
O=C(COC(=O)CC1c2ccccc2CCN1S(=O)(=O)c1ccc(F)cc1)Nc1ccccc1 (centres undefined)	none
CCCn1c(SCC(=O)Nc2ccccc2N2CCCCC2)nc2c1c(=O)n(C)c(=O)n2C	ROMK mod -2.6 | ROMK hit retest 0.064
Cc1ccc(/C(=N\O)c2oc3c(C)c4oc(=O)cc(C)c4cc3c2C)cc1	ROMK mod 2.9 (no result: zVAD death inh) | ROMK hit retest 0.11
CN(CCNC(=O)c1cc2c(=O)n(C)c3ccccc3c2n1C)Cc1ccccc1	none (no result: ROMK mod)
COc1ccc(CCNc2oc(COc3ccccc3F)nc2C#N)cc1OC	none
COc1ccc(N2C(=O)CSC23C(=O)Nc2ccccc23)cc1OC (centres undefined)	none (no result: ROMK mod) | ROMK hit retest inactive
COc1ccc(S(=O)NC2CCCCC2)c(OC)c1C (centres undefined)	none (no result: ROMK mod) | ROMK hit retest inactive
O=C(c1ccco1)N1CCN(S(=O)(=O)c2ccc(Oc3ccccc3)cc2)CC1	none (no result: ROMK mod) | ROMK hit retest 0.067
CC(C)N1C/C(=C/c2cccnc2)C(=O)/C(=C/c2cccnc2)C1	none
CCc1ccc2nc(SCC(=O)Nc3nnc(C)s3)c(C)cc2c1	none | ROMK hit retest inactive
Cc1cccn2c(=O)c3cc(S(=O)(=O)c4ccccc4)c(=N)n(CC4CCCO4)c3nc12 (centres undefined)	none (no result: HMGR II inh)
Cc1ccc(C2CC2C(=O)NNC(=S)Nc2cccc(C)c2)cc1 (centres undefined)	none
Cn1cnnc1SCc1ccc(C(=O)N=Nc2c(O)n(Cc3ccc(Cl)cc3)c3ccccc23)cc1	ROMK mod -2.19 | ROMK hit retest 0.0648
Cc1cc2cc(CN(Cc3nnnn3C3CCCCC3)CC3CCCO3)c(=O)[nH]c2cc1C (centres undefined)	ROMK mod -5.7 | ROMK hit retest inconclusive
CCc1cccc(CC)c1NC(=O)COC(=O)CC1c2ccccc2CCN1S(=O)(=O)c1ccc(F)cc1 (centres undefined)	ROMK mod -3.8 | ROMK hit retest 0.06
O=C1c2sc3nc4c(c(=O)n3c2C(=O)N1c1ccccc1)CCC4	none
CCCCCC(=O)Nc1cccc(C2=NOC3(C2)C[C@@H](C(N)=O)N(C(=O)C2(C)CC2)C3)c1 (some centres undefined)	none (no result: ROMK mod, HMGR II inh)
Cc1ccccc1N1C(=O)c2sc3nc4c(c(=O)n3c2C1=O)CCC4	ROMK mod -3.1 | ROMK hit retest inactive
CCN(CC)C1=NC=CC(c2ccccc2)=CC1C (centres undefined)	none
N#Cc1c(N)n(CCOC(=O)c2cccc([N+](=O)[O-])c2)c2nc3ccccc3nc12	none (no result: ROMK mod)
CN(C)c1ccc2c3c(ccc(N(C)C)c13)C(=O)OC2	none (no result: ROMK mod, HMGR II inh) | ROMK hit retest inactive
Cc1nc(-c2ccc(S(=O)(=O)Oc3ccc(Cl)cc3Cl)s2)cs1	none (no result: ROMK mod, HMGR II inh)
COc1ccc(N2CCN(c3ccc(Cl)nn3)CC2)cc1	none
O=C1OC(/C=C/c2ccc(Cl)cc2Cl)=NC/1=C\c1cccs1	ROMK mod -2.9 | ROMK hit retest 0.059
NC(=O)c1c(NC(=O)c2cccnc2)sc2c1CCCC2	none
Cc1ccccc1NS(=O)(=O)c1cc(S(C)(=O)=O)ccc1Cl	none | ROMK hit retest inactive
CCOC(=O)c1c(CSCc2ccccc2)oc2ccc(O)c(CN(C)C)c12	none (no result: ROMK mod, HMGR II inh) | ROMK hit retest 0.0607
CC(=O)c1ccc(OCCCC(=O)Nc2ccc(C)c(S(=O)(=O)N(C)C)c2)cc1	none
CCCC(=O)c1c[nH]c(C(=O)NCc2cccnc2)c1	none
N#Cc1c(-c2ccccc2)nc(SCC(=O)Nc2ccccc2)[nH]c1=O	none
CCc1nc(C)cn1S(=O)(=O)c1cc(C)c(OC)c(C)c1C	none (no result: ROMK mod)
CCn1cc(S(=O)(=O)CC(=O)N2CCc3ccccc32)c2ccccc21	none (no result: ROMK mod, HMGR II inh)
O=c1c([N+](=O)[O-])cc(C(F)(F)F)cn1Cc1c(Cl)cccc1Cl	none (no result: ROMK mod) | ROMK hit retest inactive
COC(=O)Nc1nc2ccc(-c3n[nH]c(=O)c4ccccc34)cc2[nH]1	ROMK mod 2.8 (no result: zVAD death inh) | ROMK hit retest inconclusive
CCN1CCN(C(=O)/C(C#N)=C/c2ccc(OC(F)F)cc2)CC1	ROMK mod -3.6 | ROMK hit retest 0.047
O=C(/C=N/O)Nc1ccc2sc3ccccc3c2c1	ROMK mod -2.8 (no result: HMGR II inh) | ROMK hit retest 0.064
N#C/C(=C\c1ccccc1Cl)C(=O)NC(=O)Oc1ccccc1	ROMK mod -4.29 | ROMK hit retest 0.0461
N#C/C(=C\c1cccc(Oc2ccccc2)c1)C(=O)N1CCOCC1	ROMK mod -7 | ROMK hit retest 0.036
COC(=O)c1cc(C(=O)N2CCN(c3cccc(Cl)c3)CC2)cc([N+](=O)[O-])c1	ROMK mod 3.7 | ROMK hit retest inconclusive
CCOc1ccc2nc(NC(=O)C(NS(=O)(=O)c3cccc4nsnc34)C(C)C)sc2c1 (centres undefined)	none (no result: ROMK mod) | ROMK hit retest 0.056
O=S(=O)(c1ccccc1)c1nc(-c2ccco2)oc1N1CCOCC1	none (no result: ROMK mod)
O=C(/C=C/c1ccccc1[N+](=O)[O-])c1ccccc1Br	ROMK mod -6.1 | ROMK hit retest 0.049
